ELG1 genotox: induces genotoxicity in HEK293T cells with luciferase-tagged ELG1; hit rate 1.3% among 330,000; Potency, µM (series often up to 46 µM), actives largely listed as activators; HEK293T ELG1-luciferase reporter, luminescence, 16 h; note: nearly all actives have a fitted effect of over 60% in size
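Genotoxicity was scored as increased ELG1-luciferase reporter signal, measured by ONE-Glo luminescence (30 min, room temperature). Compound or vehicle exposure of the HEK293T reporter cells lasted 16 hr at 37°C.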
SMN2 splice up: SMN2 splice variant enhancement | HEK293 SMN2-luciferase splicing reporter, luminescence, 30-36 h | Potency, µM (series often up to 46.1 µM), hits mostly activators | hit rate 2.8% among 210,000 | AID 1458; note: nearly all actives have a fitted effect of over 55% in size
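HEK293 cells carry an SMN2 […]–luciferase reporter in which exon 7 inclusion puts luciferase in frame. Cells were plated 10-12 h before compound addition, then incubated 30-36 h at 37C. ONE-Glo luminescence was read; sodium butyrate at 4.5 mM final served as control.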
NPC1 prom act: NPC1 promoter activation. Potency, µM (top dose mostly 9.22 µM), most hits filed as activators. hit rate 2.4% among 320,000. Huh7 NPC1 promoter luciferase reporter, 24 h; note: nearly all actives have a fitted effect of over 60% in size
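Readout is luciferase luminescence, reflecting NPC1 promoter activation in stably transfected Huh7 cells after 24 h compound exposure at 37 °C in reduced-serum medium with 10% FBS.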
FLuc counter: inhibits or activates purified firefly luciferase, miR-21 counter-screen; P08659; hit rate 6.9% among 360,000; Potency, µM (doses to about 57.5 µM), usual class: inhibitors; AID 588342; purified FLuc, Km substrates, luminescence inhibition; note: nearly all actives have a fitted effect of over 55% in size
Target sequence (P08659 whole entry, looked up): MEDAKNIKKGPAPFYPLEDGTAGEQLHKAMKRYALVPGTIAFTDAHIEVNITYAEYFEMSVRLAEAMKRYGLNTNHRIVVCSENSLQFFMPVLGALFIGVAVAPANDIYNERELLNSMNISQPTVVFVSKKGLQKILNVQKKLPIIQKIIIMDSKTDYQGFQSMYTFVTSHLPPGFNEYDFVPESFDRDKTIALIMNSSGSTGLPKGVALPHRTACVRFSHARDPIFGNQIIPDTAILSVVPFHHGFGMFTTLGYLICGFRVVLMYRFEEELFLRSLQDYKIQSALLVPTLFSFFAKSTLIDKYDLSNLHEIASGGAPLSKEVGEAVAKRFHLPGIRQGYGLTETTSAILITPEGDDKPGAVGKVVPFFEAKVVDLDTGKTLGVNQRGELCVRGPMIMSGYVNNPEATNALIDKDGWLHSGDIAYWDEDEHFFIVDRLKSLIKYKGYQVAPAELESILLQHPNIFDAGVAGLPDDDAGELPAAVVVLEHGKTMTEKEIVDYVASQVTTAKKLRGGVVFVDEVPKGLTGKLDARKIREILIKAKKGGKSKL
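Biochemical qHTS of compounds, final roughly 60 µM downward over six points, against 10 nM purified firefly luciferase using Km concentrations of substrates (10 uM D-luciferin, 10 uM ATP) in Tris acetate pH 7.5 buffer; luminescence output.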
Rab9 promoter act: activators of Rab9 promoter; Huh7 Rab9 promoter-luciferase reporter, luminescence, 24 h; Potency, µM (highest dose often 9.22 µM), hits mostly activators; hit rate 2.8% among 320,000; note: nearly all actives have a fitted effect of over 60% in size
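Luminescence read-out: Huh7 cells stably expressing Rab9-luciferase, treated 24 h with compound at 37 °C, then lysed with luciferase reagent for 10 min at ambient before reading.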
uPA surface inh: inhibitors of cell surface uPA generation; cell surface uPA generation assay, qHTS; Potency, µM (highest dose often 38.3 µM), hits mostly inhibitors; hit rate 0.31% among 330,000; AID 540303; active = well fitted inhibition curve with a large enough effect; inconclusive = small, poorly fitted or top-dose-only effect; inactive = no such curve, though single readings can be large or run the other way; tested in mouse RAW 264.7 cells; note: nearly all actives have a fitted effect of over 55% in size
A number is an active result; i = inactive; ? = inconclusive; nt = no result shown. This is a sample that favours compounds with a hit; in the whole collection about 7.3% have one here. Unless noted, calls come from the whole dose curve; as a rule, active = well fitted curve in the direction sought with a large enough effect; inconclusive = small, poorly fitted or top-dose-only effect, or another doubt; inactive = no such curve, though single readings can be large; an effect the other way counts as inactive or inconclusive.

SMILES | ELG1 genotox | SMN2 splice up | NPC1 prom act | FLuc counter | Rab9 promoter act | uPA surface inh
O=C(c1cccc(S(=O)(=O)N2CCCC2)c1)N1CCCc2ccccc21 | i | nt | i | i | i | i
CCCCNc1nc(C)nc2c1nc(-c1ccccc1)n2CCCN(CC)CC | nt | i | nt | nt | nt | nt
Cc1[nH]n(C(N)=S)c(=O)c1N=Nc1cccc([N+](=O)[O-])c1C | ? | nt | ? | 8.49µM | 2.51µM | i
CCOc1ccc(N(C)C(=O)C2CCN(S(=O)(=O)c3c(C)noc3/C=C/c3ccc(C)cc3)CC2)cc1 | nt | nt | nt | i | nt | nt
CN(C(=O)c1ccc2c(c1)CCN2S(C)(=O)=O)c1ccccc1 | i | i | i | i | i | i
COc1ccc(/C=N/NC(=O)c2ccc(Br)cc2)c(OC)c1 | i | i | i | 15µM | i | i
COc1ccccc1N1CCN(/N=C/c2ccc(C(=O)O)cc2)CC1 | ? | nt | 1µM | 2.69µM | 0.708µM | i
COc1ccc(C(=O)NNC(=S)Nc2ccccc2)cc1 | ? | 11µM | 2.5µM | 11µM | 0.56µM | i
N/C(Cc1cccc2ccccc12)=N\OC(=O)c1cccs1 | i | i | i | i | i | i
Cc1c(N=C2C=C(Br)C(=O)C(Br)=C2)c(=O)n(-c2ccccc2)n1C | i | i | i | 15µM | i | i
CS(=O)(=O)Nc1ccccc1C(=O)Nc1ccc2c(c1)OCCO2 | ? | i | i | 12µM | i | i
Cc1cccc(N2CCN(C(=O)c3ccc4c(c3)N(Cc3cccc(Cl)c3)C(=O)c3ccccc3S4=O)CC2C)c1 (centres undefined) | nt | nt | nt | i | nt | nt
COc1ccc(-c2noc(COc3ccccc3OC)n2)cc1OC | ? | i | i | ? | i | i
O=C(NC12CC3CC(CC(C3)C1)C2)c1ccc(-c2ccc(Br)cc2)o1 | ? | 16µM | ? | 4.8µM | ? | i
Oc1ccc(/C=N/Nc2ccccc2)cc1 | i | i | i | i | i | i
CC(C(=O)O)N1C(=O)/C(=C/C=C/c2ccco2)SC1=S (centres undefined) | i | i | i | 16.9µM | i | i
O=C(NNc1c(Cl)cc(Cl)cc1Cl)c1cccc([N+](=O)[O-])c1 | i | i | i | i | i | i
CC[n+]1c(/C=C/c2ccc(OC(C)=O)c(OC)c2)ccc2ccccc21 | ? | nt | i | 19µM | i | i
Cc1ccc(-c2nc(-c3ccncc3)no2)cc1Cl | ? | nt | 2µM | 2.7µM | 3.2µM | i
COCc1c(C(=O)N2CCc3ccccc32)oc2ccccc12 | i | nt | i | ? | i | i
CCC1CCCCN1C(=O)Cn1c(=O)n(-c2ccccc2C(F)(F)F)c(=O)c2c(C)c(C(=O)N(C)C)sc21 (centres undefined) | nt | nt | nt | i | nt | nt
O=C(CN1CCN(C(=O)c2ccccc2)CC1)Nc1ncc(Br)cc1Br | i | i | i | i | i | i
CC(=O)Nc1cccc(OCC(=O)Nc2ccccc2)c1 | 10.3µM | 22.4µM | 3.55µM | ? | 3.16µM | i
CC(=O)Nc1ccc(C23CC4CC(CC(C4)C2)C3)cc1 | i | nt | ? | 15µM | i | i
CC(C)(C)c1ccc(C(=O)CSc2n[nH]c(=O)[nH]c2=O)cc1 | i | i | i | 12µM | i | i
SMILES | ELG1 genotox | SMN2 splice up | NPC1 prom act | FLuc counter | Rab9 promoter act | uPA surface inh
Cc1ccc(S(=O)(=O)N2CCOCC2)cc1NC(=O)CNC1CCCC1 | i | nt | i | i | i | i
Cc1oc(-c2ccccc2)cc1C(=O)Nc1ccc(N(C)C)cc1 | i | i | i | 13µM | i | i
Nc1c(Cl)ncnc1N/N=C/c1ccccn1 | 4.1µM | i | i | ? | i | i
Cc1ccc(NC(=O)c2ccc3c(c2)CCN3S(C)(=O)=O)cc1C | i | nt | 2.5µM | 15µM | 4µM | i
COc1ccc(-n2c(=O)c3c4c(sc3n3cnnc23)CC(C)CC4)cc1 (centres undefined) | nt | nt | nt | nt | nt | i
COc1ccccc1/C=C/C=N/n1c(-c2ccccn2)n[nH]c1=S | ? | nt | i | 17µM | ? | i
CN(C)CCCNc1oc(-c2ccc(Cl)cc2)nc1C#N | i | i | i | i | i | i
Cc1ccc(NC(=O)c2cnn(-c3ccccc3)c2C)cc1 | 1.5µM | nt | 0.32µM | 1.1µM | 0.4µM | ?
COc1cc(C(=O)Oc2ccccc2/C=N/NC(=O)c2ccc(Cl)cc2)cc(OC)c1OC | ? | i | i | 6.7µM | i | i
CCC1=Nc2cc(C(=O)N3CCC(C)CC3)ccc2Sc2ccc(C)cc21 | nt | i | nt | i | nt | nt
